# Measured values: PubChem BioAssay (Tox21)
# Records with an inconclusive call do not appear. A number with no mark means an inactive call. Calls of active or inactive are those of the source. Calls follow the shape of the dose curve; as a rule, active = well fitted cell-killing curve with a large enough effect in the repeat runs (not every such curve was filed as active); inconclusive = weak or mixed curves, or effect the other way; inactive = no such curve, though single readings can be large or run the other way.
# Assay: qHTS assay to identify small molecule antagonists of the farnesoid-X-receptor (FXR) signaling pathway - cell viability counter screen (AID 743221); also: nearly all actives have a fitted effect of over 50% in size
# Conditions: FXR-bla HEK293T viability, CellTiter-Glo luminescence, 16 h; series mostly up to 62.6 µM; activity change, negative = cytotoxicity: at the top concentration
# Excerpt: National Center for Advancing Translational Sciences [NCATS]
# NIH Chemical Genomics Center [NCGC]
# U.S. Environmental Protection Agency [EPA]
# National Institutes of Environmental Health Sciences [NIEHS]
# National Toxicology Program [NTP]
# U.S. Food and Drug Administration [FDA]
# The farnesoid-X-receptor (FXR), a nuclear hormone receptor, is highly expressed in liver, intestine, kidney and adrenal cortex. Natural ligands of FXR are the bile acids (Cholic acid, Chenodeoxy cholic acid etc). FXR is an important regulator of diverse metabolic pathways, including the bile acid homeostasis, lipid and glucose metabolisms. FXR regulates the expression of target genes by binding either as a monomer or as a heterodimer with the retinoid X receptor (RXR). Numerous studies have reported that FXR exerts protective function during cholestasis, diabetes, liver regeneration, and cancer. To identify compounds that inhibit FXR signaling, GeneBLAzer FXR-UAS-bla HEK 293T cell line (Invitrogen, Carlsbad, CA) containing a beta-lactamase reporter gene under the control of a UAS response element was used to screen the Tox21 10K compound library. The cytotoxicity of the Tox21 compound library against the FXR-bla cell line was tested in parallel by measuring the cell viability using CellTiter-Glo assay in the same wells.
# Tox21 Assay Protocol Summary:
# FXR-bla cells were dispensed at 5000 cells/5uL/well in 1536-well black wall/clear bottom plates using a Multidrop Combi (Thermo Fisher Scientific, Waltham, MA) dispenser. After the assay plates were incubated at 37 C and 5% CO2 for 5 h, 23 nL of compounds dissolved in DMSO, positive controls or DMSO only was transferred to the assay plate by a Pintool station (Kalypsys, San Diego, CA), followed by addition of 1 uL Chenodeoxycholic acid (50 uM, final concentration in the wells). The assay plates were incubated at 37C for 16 h. After 1 uL of LiveBLAzerTM B/G FRET substrate was added using a Bioraptr Flying Reagent Dispenser (FRD) workstation (Beckman Coulter, Indianapolis, IN), the plates were incubated at room temperature for 2 h, and fluorescence intensity was measured by an Envision plate reader (PerkinElmer, Shelton, CT). For cell viability readout that measures cytotoxicity, 4uL/well of CellTiter-Glo reagent was added into the assay plates using a Bioraptr FRD. After 30 min incubation at room temperature, the luminescence intensity in the plates was measured using a ViewLux plate reader (PerkinElmer).
# % is scaled to controls: 0 for no effect and ±100 for the full control effect.
Structure (SMILES),"activity change, negative = cytotoxicity",Potency
CCC(C)Cl (stereo not given),-1.61%,
CCCBr,0.652%,
OCCCl,-1.38%,
C[N+](C)(C)CCOC(=O)C(O)(c1ccccc1)c1ccccc1,-2.71%,
ClCc1ccccc1Cl,5.18% [at 81.1 µM],
Cc1cnc(C2=NC(C)(C(C)C)C(=O)N2)c(C(=O)O)c1 (stereo not given),8.94%,
Cc1ncc(C[n+]2csc(CCO)c2C)c(N)n1,0.831%,
NCCc1cc(O)c(O)cc1O,-7.13%,
CCC1CCC(=O)O1 (stereo not given),6.67% [at 81.1 µM],
C=CCc1ccc(OC(=O)Cc2ccccc2)c(OC)c1,-0.617%,
COCc1cnc(C2=NC(C)(C(C)C)C(=O)N2)c(C(=O)O)c1 (stereo not given),6.81%,
O=C(O)C(F)(F)C(F)(F)C(F)(F)C(F)(F)C(F)(F)F,-2.35%,
CCN(C(C)=O)c1cccc(-c2ccnc3c(C#N)cnn23)c1,-0.296%,
CCCCCCCCCCCCN=C(N)N,-27.4% [at 2.69 µM],
N#CC(C#N)=C(C#N)C#N,7.54% [at 81.1 µM],
CC(Oc1cc(Cl)c(Cl)cc1Cl)C(=O)O (stereo not given),5.45%,
Clc1ccccc1,18.2%,
Nc1cccc2ccccc12,,inactive
NC(=S)c1c(Cl)cccc1Cl,-0.172%,
CCOP(=O)(O)C(N)=O,0.0906%,

Structure (SMILES),"activity change, negative = cytotoxicity",Potency
CC(C)(C)c1ccc(CCOc2ncnc3ccccc23)cc1,6.87%,
C[C@H](N)[C@H](O)c1ccc(O)c(O)c1,-18.1%,
C=CC(=O)NC(C)(C)CC(C)=O,-9.43%,
CCOc1cccc(C2(N3CCN(c4ccccc4)CC3)CCC(C)CC2)c1 (stereo not given),-3.09%,
CCc1ccccc1N,1.29%,
CCCCCCCCCCCCCCCl,8.72% [at 81.1 µM],
CCCC[N+]1(C)[C@@H]2CC(OC(=O)[C@H](CO)c3ccccc3)C[C@H]1[C@@H]1O[C@@H]12 (stereo not given in full),8.47%,
CN[C@@H](C)[C@H](O)c1ccccc1,0.743%,
Clc1ccc(Cl)c(Cl)c1,,inactive
CCCCC1C(=O)NC(=O)N(C2CCCCC2)C1=O (stereo not given),-1.95%,
O=C1NC(=O)C(=O)C(=O)N1,-7.16% [at 81.1 µM],
CCCCNC(=O)OCC#CI,,inactive
OC[P+](CO)(CO)CO,10.5%,
CC(C)c1ccc(NC(=O)N(C)C)cc1,4.09%,
CC(C)(C#N)C(C)(C)C#N,1.38% [at 81.1 µM],
CCOC(C(=O)OCCN(C)C)(c1ccccc1)c1ccccc1,3.49%,
CCCN(CCOc1c(Cl)cc(Cl)cc1Cl)C(=O)n1ccnc1,,inactive
COc1ccc(C(O)(c2cncnc2)C2CC2)cc1 (stereo not given),23.9%,
CC(C)(C)NCC(O)c1ccccc1Cl (stereo not given),0.302%,
CCCC[N+](CCCC)(CCCC)CCCC,-0.563%,
